“And” between values parts separate entries of the source, which are not always exact repeats. Equal entries are not always repeated. Results filed as inconclusive are left out. The source made the active and inactive calls. Calls follow the shape of the dose curve; as a rule, active = well fitted curve in the direction sought with a large enough effect; inconclusive = small, poorly fitted or top-dose-only effect, or another doubt; inactive = no such curve, though single readings can be large or run the other way.
Test: qHTS Assay for Identifying Gametocytocidal Compounds (AID 743244);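 also: actives lower the fluorescent signal which means gametocytes are killed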
Conditions: P. falciparum 3D7 stage III-V gametocytes, alamarBlue, 72 h; max response: active compounds read low
Method in brief: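 P. falciparum 3D7 stage III–V gametocytes (20,000 cells/well) were exposed to compounds for 72 h at 37 °C, 5% CO2. AlamarBlue was then added for 24 h; decreased resorufin fluorescence (Ex 525/Em 598 nm) indicated loss of viability.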
% is scaled to controls: 0 for no effect and ±100 for the full control effect.

Which max response does the source give for CC(=O)OC[C@H]1O[C@@H](O[C@H]2[C@H](O)[C@@H](OC(=O)c3ccccc3C(=O)O)[C@H](O)O[C@@H]2COC(C)=O)[C@H](O)[C@@H](OC(=O)c2ccccc2C(=O)O)[C@@H]1O here?
Its max response is -3.61% (inactive).

With CCOC(=O)[C@H](CCc1ccccc1)N[C@H]1CCCN2CCC[C@@H](C(=O)O)N2C1=O as the compound, how does the max response read?
Its max response is -15.1% (inactive).

Which max response does the source give for CCCCCCCCCCCCCCCCCC(=O)OCCO here?
The max response was -0.219% (inactive).

Which max response does the source give for Nc1c(CC(=O)O)cccc1C(=O)c1ccccc1 here?
Its max response is -9.51% (inactive) and 6.92% (inactive).

For COC1=C(C(=O)O)N2C(=O)[C@@H](NC(=O)[C@H](N)C3=CCC=CC3)[C@H]2SC1, which max response is on record?
Its max response is -12.6% (inactive).

Which max response does the source give for O=S(O)CO here?
The max response was 18.2% (inactive).

Which max response does the source give for CN1CCN(C2=Nc3ccccc3Cc3ccccc32)CC1 here?
The max response was 2.36% (inactive).

For CCC(=O)O, which max response is on record?
Its max response is -11.8% (inactive).

For CCCCCCCC(=O)CC[C@@H]1[C@@H](C/C=C\CCCC(=O)OC(C)C)[C@@H](O)C[C@H]1O, which max response is on record?
Its max response is 0.0052% (inactive).

With O=C(Nc1ccc(/C=C/c2ccc(NC(=O)c3cc(S(=O)(=O)O)c4cccnc4c3O)cc2S(=O)(=O)O)c(S(=O)(=O)O)c1)c1cc(S(=O)(=O)O)c2cccnc2c1O as the compound, how does the max response read?
The max response was -6.63% (inactive).

For CC1(C)S[C@@H]2[C@H](NC(=O)C(C(=O)Oc3ccc4c(c3)CCC4)c3ccccc3)C(=O)N2[C@H]1C(=O)O (stereo partly drawn), which max response is on record?
Its max response is 5.21% (inactive).

With COc1cc2c(c(OC)c1OC)-c1c(cc3c(c1OC)OCO3)C[C@@H](C)[C@](C)(O)C2 as the compound, how does the max response read?
The max response was 3.46% (inactive) and 15.8% (inactive).

With CC(C(=O)O)c1ccc(C2CCCCC2)c2ccccc12 (stereo not drawn) as the compound, how does the max response read?
The max response was 16% (inactive).

Which max response does the source give for O=C(Cn1c(=O)sc2ccc(Cl)cc21)N1CCN(CCO)CC1 here?
The max response was -8.47% (inactive).

For O=c1[nH]cnc2[nH]cc(CN3CCCCC3)c12, which max response is on record?
Its max response is 10.8% (inactive).

Which max response does the source give for O=P(O)(O)OC(CO)CO here?
The max response was 10.5% (inactive).

Which max response does the source give for O=C[C@H](O)[C@@H](O)[C@H](O[C@H]1O[C@H](CO)[C@@H](O[C@H]2O[C@H](CO)[C@@H](O)[C@H](O)[C@H]2O)[C@H](O)[C@H]1O)[C@H](O)CO here?
The max response was 10.4% (inactive).

With CCCCCCCCCCCCCCCCCC(=O)[O][Al] as the compound, how does the max response read?
Its max response is -2.25% (inactive).

With CCCC(CCC)C(N)=O as the compound, how does the max response read?
Its max response is -4.93% (inactive).

With CC(CC(c1ccccc1)c1ccccc1)NC(C)(C)C (stereo not drawn) as the compound, how does the max response read?
Its max response is -8.24% (inactive).

Which max response does the source give for Cc1ccccc1CNc1ncnc2c1ncn2[C@@H]1O[C@H](CO)[C@@H](O)[C@H]1O here?
Its max response is -9.34% (inactive).

For O=C(O)c1cccc(/C=C2/C[C@@H]3[C@@H](/C=C/[C@@H](O)C4CCCCC4)[C@H](O)C[C@@H]3O2)c1, which max response is on record?
Its max response is -5.6% (inactive).

For NCCCC[C@H](NC(=O)[C@@H]1CCCN1C(=O)[C@@H]1CSSC[C@H](N)C(=O)N[C@@H](Cc2ccccc2)C(=O)N[C@@H](Cc2ccccc2)C(=O)N[C@@H](CCC(N)=O)C(=O)N[C@@H](CC(N)=O)C(=O)N1)C(=O)NCC(N)=O, which max response is on record?
Its max response is -4.07% (inactive).

With O.O=C([O-])CC([S-])C(=O)[O-].[Au+].[Na+].[Na+] (stereo not drawn) as the compound, how does the max response read?
Its max response is -19.1% (inactive).

With COc1ccnc(CS(=O)c2nc3cc(OC(F)F)ccc3[nH]2)c1OC (stereo not drawn) as the compound, how does the max response read?
The max response was -13.5% (inactive).

Which max response does the source give for CCCCCC(O)/C=C/C=O (stereo not drawn) here?
Its max response is -0.932% (inactive).

For CCC(=O)OCC(=O)[C@@]1(OC(=O)CC)[C@H](C)C[C@H]2[C@@H]3CCC4=CC(=O)C=C[C@]4(C)[C@@]3(F)[C@@H](O)C[C@@]21C, which max response is on record?
The max response was -4.58% (inactive).

Which max response does the source give for OCC(O)COc1ccc(Cl)cc1 (stereo not drawn) here?
The max response was 3.94% (inactive).

For CSCC[C@H](NC(=O)[C@H](Cc1ccc(OS(=O)(=O)O)cc1)NC(=O)[C@@H](N)CC(=O)O)C(=O)NCC(=O)N[C@@H](Cc1c[nH]c2ccccc12)C(=O)N[C@@H](CCSC)C(=O)N[C@@H](CC(=O)O)C(=O)N[C@@H](Cc1ccccc1)C(N)=O, which max response is on record?
Its max response is -12.2% (inactive) and 15% (inactive).

With NCCCNCCCCNC(=O)C(O)NC(=O)CCCCCCN=C(N)N (stereo not drawn) as the compound, how does the max response read?
Its max response is -11.8% (inactive).

With Cc1[nH]cnc1C[C@H]1CCc2c(C)c3ccccc3n2C1=O as the compound, how does the max response read?
The max response was 6.9% (inactive).

With CCCCCCCCCCCCCCCC(=O)OC[C@@H](COP(=O)([O-])OCC[N+](C)(C)C)OC(=O)CCCCCCCCCCCCCCC as the compound, how does the max response read?
The max response was 1.44% (inactive).

For C[C@H](CSC(=O)c1ccccc1)C(=O)N1C[C@@H](Sc2ccccc2)C[C@H]1C(=O)O, which max response is on record?
Its max response is 13.2% (inactive).
